Among all 330,000 compounds or so, about 4,900 (1.5%) were called active. The sample holds actives, similar compounds and a random draw of the others, so the mix is not that of the screen. Unmarked numbers belong to inactive results.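 The calls were made as follows: active = inhibition above the mean inhibition across the screen plus 3 SD (cut at about 25% in these data); inactive = the rest.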
These compounds were tested against Platelet-activating factor acetylhydrolase (Homo sapiens) (UniProt Q13093) (assay: pPAFAH enzyme inhibitors, primary screen, biochemical, fluorescence polarization, human (AID 463082;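 also: inhibitors block binding of the rhodamine activity-based probe so polarization drops; 0% = enzyme with DMSO and 100% = wells lacking pPAFAH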)). Conditions: recombinant pPAFAH, FP-rhodamine probe fluorescence polarization; at 3.39 µM; hits give high values.
Chain of Platelet-activating factor acetylhydrolase (Homo sapiens) (Q13093 whole entry, looked up): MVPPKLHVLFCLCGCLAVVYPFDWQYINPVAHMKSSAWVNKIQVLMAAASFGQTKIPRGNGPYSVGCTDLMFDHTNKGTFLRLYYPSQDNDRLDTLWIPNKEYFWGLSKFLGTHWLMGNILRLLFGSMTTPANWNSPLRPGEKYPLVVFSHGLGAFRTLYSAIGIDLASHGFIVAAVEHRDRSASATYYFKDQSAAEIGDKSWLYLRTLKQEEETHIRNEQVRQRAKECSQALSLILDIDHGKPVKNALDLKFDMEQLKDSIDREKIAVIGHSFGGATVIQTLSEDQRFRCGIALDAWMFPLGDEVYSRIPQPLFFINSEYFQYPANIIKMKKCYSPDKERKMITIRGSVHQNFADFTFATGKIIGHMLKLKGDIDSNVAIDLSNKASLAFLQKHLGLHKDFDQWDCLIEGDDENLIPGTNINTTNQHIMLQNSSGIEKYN

SMILES | inhibition
O=C(COC(=O)Cc1ccc(F)cc1)Nc1cc(S(=O)(=O)N2CCOCC2)ccc1N1CCCC1 | 31% (active)
COc1ccc(N2CCN(C3CC(=O)N(c4ccc5c(c4)OCCO5)C3=O)CC2)cc1 (stereo not given) | -4.08%
Cc1ccc2cc(/C=N/NC(=O)[C@@H]3CCCN3)c(Cl)nc2c1 | 3.82%
Cc1ccc(S(=O)(=O)N(CC(=O)Nc2cccnc2)c2ccc(Br)cc2)cc1 | 3.28%
Cc1cc(C(=O)CSc2nc(N)cc(=O)[nH]2)c(C)n1Cc1ccco1 | 13.6%
Cn1c(=O)c(C(=O)Nc2ncccn2)c(O)c2ccccc21 | 1.18%
CCN(c1ccccc1)S(=O)(=O)c1cccc(C(=O)NCc2ccccc2CN2CCOCC2)c1 | 3.38%
O=[N+]([O-])c1ccccc1SNc1ccccn1 | 3.58%
CC1(c2ccc3ccccc3c2)NC(=O)N(CC(N)=O)C1=O (stereo not given) | 1.23%
O=C(Oc1cccc(C(=S)N2CCOCC2)c1)c1cccc(Cl)c1 | 7.68%
COc1nc(Oc2ccc(=O)n(C)n2)nc(N(C)C)n1 | 1.86%
COC(=O)CCCC1=CC2=CC(=O)C(C)(OC(=O)c3cccs3)C(=O)C2=CN1CC(C)C (stereo not given) | 5.09%
CC[C@]12c3[nH]c4cc(CCC(=O)N(C)C)ccc4c3CCN1C(=O)[C@@H](CC(=O)NCCCn1ccnc1)C[C@@H]2C(=O)N1CCN(C(=O)C2CC2)CC1 | -6.7%
CCOC(=O)N/N=C/c1cn(Cc2ccccc2Cl)c2ccccc12 | 30.1% (active)
CC(=O)c1sc2nc(SCC(=O)N3CCCCC3)[nH]c(=O)c2c1C | 13.1%
O=C(CN1C(=O)NC2(CCCC2)C1=O)Nc1cc(C(F)(F)F)ccc1N1CCOCC1 | 6.53%
Cc1c(C(=O)N/N=C/c2ccccc2)[nH]c2c([N+](=O)[O-])cccc12 | 2.71%
CCOC(=O)C1(Cc2ccc(Cl)cc2)CCN(C(=O)C2=NNC(=O)CC2)CC1 | 1.54%
O=C(OCC1O[C@@H](OC(=O)c2cc(O)c(O)c(O)c2)[C@@H](OC(=O)c2cc(O)c(O)c(O)c2)[C@@H](OC(=O)c2cc(O)c(O)c(O)c2)[C@@H]1OC(=O)c1cc(O)c(O)c(O)c1)c1cc(O)c(O)c(O)c1 (stereo not given in full) | 73% (active)
Cc1noc(C)c1C(=O)OC(C)C(=O)Nc1ccc2c(c1)OCO2 (stereo not given) | 1.18%
O=C(CSc1ncnc2c1oc1ccccc12)NC1CCCC1 | -0.51%
COc1ccc(S(=O)(=O)NCC(c2ccco2)N2CCOCC2)cc1 (stereo not given) | -0.61%
CC(C)c1ccc(-c2noc(C3CCCN(S(C)(=O)=O)C3)n2)cc1 (stereo not given) | 26.1% (active)

SMILES | inhibition
Cc1c(CC(=O)N2CCN(C(=O)C3COc4ccccc4O3)CC2)c(=O)oc2c(O)c(O)ccc12 (stereo not given) | 80.7% (active)
C=C(C)CNC(=O)c1ccc(OC2CCN(C(=O)COC)CC2)cc1 | -1.41%
CCCN1CC=C2C(C#N)=C(N)C(C#N)(C#N)C(c3cc(OC)ccc3OC)C2C1 (stereo not given) | 0.59%
CC(CC(=O)Nc1ccc(F)cc1F)S(=O)(=O)c1ccc2c(c1)NC(=O)CO2 (stereo not given) | 0.8%
CC(C)C(=O)Nc1oc(-c2ccccc2)cc1C#N | -0.35%
CC1=C(/C=C/C(C)=C/C=C/C(C)=C/C=C/C=C(C)/C=C/C=C(C)/C=C/C2=C(C)CCCC2(C)C)C(C)(C)CCC1 | 18.3%
Cc1nc(CNS(=O)(=O)c2cc([N+](=O)[O-])ccc2C)cs1 | 1.89%
CCOC(=O)c1c(C)oc(C)c(C(=O)OCC)c1=O | -1.33%
CC(=O)Nc1cccc(/C(C)=N/NC(=O)c2c(-c3ccccc3Cl)noc2C)c1 | 5.03%
CCOC(=O)C(C)Oc1cccc2c(=O)n(CC(=O)NCCc3ccc(OC)c(OC)c3)ccc12 (stereo not given) | 0.87%
CCc1cccc(C)c1NS(=O)(=O)c1c(C)nc2sccn2c1=O | 1.67%
O=C(CSc1ccc(-c2ccc(Br)cc2)nn1)NCC1CCCO1 (stereo not given) | 3.46%
CC(=O)c1ccc(-c2ccc(Cn3c(C)nc4cc(N)c(C)nc43)cc2)cc1 | 3.76%
CCCc1cc(=O)[nH]c(SCC(=O)N2C(C)CCCC2C)n1 (stereo not given) | 8.03%
COc1ccc(NC(C)=O)cc1NC(=O)CN1CCN(C2c3ccccc3-c3ccccc32)CC1 | 7.04%
Cc1nnc(SCC(=O)Nc2cccc(N)c2)n1-c1ccccc1 | 6.08%
CC(=O)Nc1ccc(S(=O)(=O)Nc2nc(-c3ccc(C(C)(C)C)cc3)cs2)cc1 | 25.1% (active)
COc1cccc(N2CC(NS(=O)(=O)c3ccc(Cl)cc3)CC2=O)c1 (stereo not given) | 9.38%
Cc1cc(C)cc(OCC(=O)OCC(=O)NC2CCCC2)c1 | 21.4%
O=C(Nc1ccc(F)cc1)N1CCCC(c2nc3c(nnn3Cc3ccccc3Cl)c(=O)[nH]2)C1 (stereo not given) | 1.47%
Cc1ccc(NS(=O)(=O)c2ccc(N/N=C/c3ccccc3OCC(=O)O)c([N+](=O)[O-])c2)c(C)c1 | 88.4% (active)
COc1ccc(OC)c(-n2c(-c3ccn[nH]3)n[nH]c2=S)c1 | -4.65%
Cc1cccc(C)c1NC(=O)CNC(=O)C1CCCC1 | -3.74%

SMILES | inhibition
COC(=O)N/N=C/c1cn(CCCOc2ccc(C)cc2)c2ccccc12 | 19.2%
NC(=O)c1ccsc1NC(=O)c1ccco1 | 3.89%
Cc1c(S(=O)(=O)NCc2ccccc2)c(=O)n(C)c(=O)n1C | 3.56%
O=[N+]([O-])c1cc(Cl)cc(/C=N/NC(=S)Nc2cc(S(=O)(=O)N3CCOCC3)ccc2Cl)c1O | 36.5% (active)
OCCC1CN(Cc2cccc(O)c2)CCN1CCc1ccccc1 (stereo not given) | -5.11%
COC/C=C/C1=CC2=CC(=O)C(C)(OC(=O)CCC(=O)OC)C(=O)C2=CO1 (stereo not given) | 32.3% (active)
Cc1ccc(-c2nn(-c3ccccc3)cc2/C=C/C(=O)Nc2cccc(S(N)(=O)=O)c2)cc1 | -54.5%
CC1=CC=CC2=N/C(=N\S(=O)(=O)c3ccc(F)cc3F)c3ccccc3CN12 | 1.76%
COc1ccc(C2C(C#N)=C(N)Oc3cc(N)ccc32)cc1OC (stereo not given) | 26% (active)
COc1ccc(N2CC(NS(=O)(=O)c3ccc4ccccc4c3)CC2=O)cc1 (stereo not given) | 4.81%
COc1ccc(NS(=O)(=O)c2cccc(C(=O)NCCc3ccc(S(N)(=O)=O)cc3)c2)cc1 | 26.8% (active)
O=[N+]([O-])C(=c1ccc2c(c1)N1C3=C(CCCC3)CC3CCCCC31N=2)[N+](=O)[O-] (stereo not given) | 33.6% (active)
Cc1nn(CC(=O)N/N=C/c2ccc(F)cc2)c(C)c1[N+](=O)[O-] | -6.43%
COc1ccc(C)cc1NC(=O)CSc1nnc(CC(=O)Nc2ccccc2F)n1C | 4.03%
Cc1ccc(S(=O)(=O)N2CCN(C(=O)COC(=O)CNC(=O)c3ccc(C(C)(C)C)cc3)CC2)c(C)c1 | 18%
Cc1noc(C)c1NC(=O)Nc1ccc2c(c1)C(=O)N([C@H](C)CO)C[C@H](C)[C@@H](CN(C)C(=O)Nc1ccc(C(F)(F)F)cc1)O2 | -10.3%
C=C(C)COc1ccc(-c2n[nH]c(C)c2-c2ccccc2)c(O)c1 | 13.4%
Cc1ccc(-c2nc(SCC(=O)Nc3ccccc3OC(F)F)c3c(C)c(C(=O)O)sc3n2)cc1 | 1.04%
NC(=O)c1c(NC(=O)CSc2nnc(-c3ccco3)n2N)sc2c1CCCC2 | 24.9% (active)
C=C(C)CNC(=S)N/N=C/c1ccccc1OCC(=O)O | 0.9%
CC1C(=O)Nc2ccc(S(=O)(=O)N3CCN(c4ccccc4F)CC3)cc2NC1=O (stereo not given) | 7.62%
Cc1ccc(-n2c(C)cc(/C=N/Nc3ccc([N+](=O)[O-])cn3)c2C)c(C)c1 | 8.84%
CCCCOc1ccc(N(CC(=O)NCC2CCCO2)C(=O)CCC(=O)Nc2cc(C)ccn2)cc1 (stereo not given) | 10.7%

SMILES | inhibition
O=C(CN1C(=O)NC2(CCOc3ccccc32)C1=O)Nc1cccc([N+](=O)[O-])c1 (stereo not given) | 0.7%
COc1ccc2c(-c3ccccc3)cc(SCC(=O)N(C)C3CCS(=O)(=O)C3)nc2c1 (stereo not given) | 34% (active)
Cc1cccc(NC(=S)NCCc2ccc(F)cc2)c1C | 3.05%
CN1CCN(c2ccc(S(=O)(=O)N3CCCCC3)cc2NC(=O)Cc2ccccc2F)CC1 | -3.62%
CCOC(=O)[C@H]1[C@H]2COc3ccc(C)cc3[C@@H]2N2C(=O)CN(Cc3ccc(F)cc3)C(=O)[C@@]12C | -0.02%
O=C(CSC1=Nc2ccccc2C2=NC(CC(=O)NCc3ccco3)C(=O)N12)NCc1ccco1 (stereo not given) | 5.99%
O=C(COC(=O)c1ccc(F)cc1)Nc1ccc2c(c1)OCO2 | 9.5%
C=CCOc1ccc(/C=C2\SC(=S)N(CCC(=O)O)C2=O)cc1 | 10.2%
N[C@@H](Cc1ccccc1)C(=O)N1CCC(C(=O)NCC(=O)Nc2ccc(F)cc2)CC1 | 2.49%
CCN(CC(=O)Nc1ccc(OC)cc1)C(=O)c1ccc(=O)n(Cc2ccccc2)n1 | -1.18%
COc1ccccc1-n1c(-c2cc(-c3ccco3)[nH]n2)n[nH]c1=S | 28.5% (active)
CC(C)N1CCC(=NNc2ccc([N+](=O)[O-])cc2S(=O)(=O)N2CCOCC2)CC1 | 5.77%
CCOC(=O)C1C(=O)OC2(CCCC2)C1C(=O)OCC (stereo not given) | -0.69%
CN(CC(=O)N1CCN(c2ccccc2)CC1)S(=O)(=O)c1cccs1 | -1.58%
CN(C)C(=O)CCc1ccc2c3c([nH]c2c1)[C@]1(C)[C@@H](C(=O)N2CCCCC2)C[C@H](CC(=O)NCCC2=CCCCC2)C(=O)N1CC3 | 9.04%
C=C(C)COc1ccc(-c2n[nH]c(C)c2-c2ccccc2OC)c(O)c1 | 26.2% (active)
O=C(CC1N=C2c3ccccc3N=C(SCc3ccccc3Cl)N2C1=O)NCc1ccco1 (stereo not given) | 6.79%
O=C(COc1cccc2ccccc12)Nc1cc(S(=O)(=O)N2CCOCC2)ccc1N1CCOCC1 | 9.7%
COc1ccc(COC(=O)NC(C(=O)O)c2ccccc2)cc1 (stereo not given) | -0.13%
O=C(CCCN1C(=O)CCC1=O)Nc1ccc(Cl)c(C(F)(F)F)c1 | 5.28%
COc1cccc(CNC(=O)C2CCCN(S(=O)(=O)N3CC(C)CC(C)C3)C2)c1 (stereo not given) | 2.82%
